Unmarked numbers belong to inactive results. Calls of active or inactive are those of the source.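 Rule for the calls: active = fitted AC50 no higher than ten times the top tested dose (cut at about 90 µM in these data); inconclusive = flat curve with 30 to 70% signal loss, or bad fit; inactive = AC50 beyond ten times the top dose.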
test: TruHit bead signal quenchers or artefacts – biochemical, TruHit kit, artefact control, dose response (AID 1259339); details: TruHit alphaLISA kit signal interference counterscreen; series mostly up to 80 µM; activity change, negative = signal loss: at the top concentration

Compound	AC50	activity change, negative = signal loss
C(=C\c1ccco1)/c1nc2ccccc2[nH]1	22.5 µM (active)	–
O=C(COC(=O)c1cc(-c2ccco2)nc2ccccc12)NCc1ccccc1	35.1 µM (active)	–
O=S(=O)(c1ccccc1)N1CC2CN(Cc3ccc(O)cc3)C2C1 (configuration not stated)	–	-10.5%
COc1ccc2nc(-c3ccco3)c(-c3ccco3)nc2c1	35.1 µM (active)	–
NC(=O)C1(N2CCCCC2)CCN(c2ncc(NC(=O)c3cccc(Cl)c3)cc2C(=O)O)CC1	> 160 µM	–
Cc1ccc(-c2cc(C(=O)NCc3ccco3)c3ccccc3n2)o1	64.5 µM (active)	–
Cc1ccccc1C(=O)Nc1cnc(N2CCC(C(N)=O)(N3CCCCC3)CC2)c(C(=O)O)c1	–	-4.19%
O=C(NCCCN1CCOCC1)c1cc(-c2ccco2)nc2ccccc12	27.5 µM (active)	–
COc1ccc(-n2c(C)c3c(OC)cccc(=O)c3c2C)cc1	22.1 µM (active)	–
O=C(Nc1ccc2oc(-c3ccncc3)nc2c1)c1ccc2c(c1)OCO2	–	-13%
O=C(NC1CC1)c1cc(-c2ccco2)nc2ccccc12	–	-6.19%
O=C1C=C(c2ccccc2)Nc2ccccc2N1	–	4.78%
CCCc1cc(C(=O)N2CC[C@H]3CNC[C@H]32)n(C)n1	–	11.4%
COCC(=O)N1CCCC2(CCN(CCN3CCCC3)C2=O)C1 (configuration not stated)	–	-7.83%
NC(=O)C1(N2CCCCC2)CCN(c2ccc(NC(=O)c3cccc(Cl)c3)cc2C(=O)O)CC1	–	16%
Cc1ccc(C(=O)Nc2ccc(N3CCC(C(N)=O)(N4CCCCC4)CC3)c(C(=O)O)c2)cc1	–	-6.04%
O=C(COc1cccnc1[N+](=O)[O-])c1ccc(Cl)s1	23.2 µM (active)	–

— PubChem BioAssay AID1259339 (Broad Institute, 2017)
